Values without a mark were called inactive.
The targets below were run with C#CCNC(=O)CCSSCCC(=O)NCCc1ccc(C=O)c(C=O)c1 (assay: lysine labeling ratio R10:1 (500 µM / 50 µM probe), SILAC-ABPP in living cells; higher = lower intrinsic lysine reactivity toward the probe, active = 2 or less). Conditions: HeLa; probe concentrations 500 vs 50 µM.
Method in brief: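 With forward and reverse label swaps, light and heavy SILAC HeLa cells, alive and in PBS at room temperature, were exposed to either 500 µM or 50 µM of an alkyne-tagged lysine probe bearing a disulfide link. After mixing, lysates were clicked to biotin-azide, cut with trypsin, pulled down on neutravidin, freed with DTT, alkylated and analysed on a TIMS-TOF Pro by LC-MS/MS. The per-lysine value R is the median over forward and reverse replicates of the filtered median high-probe/low-probe MS1 peptide ratio. It is capped at 20.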

Chain of UniProt Q15149 (Q15149 whole entry): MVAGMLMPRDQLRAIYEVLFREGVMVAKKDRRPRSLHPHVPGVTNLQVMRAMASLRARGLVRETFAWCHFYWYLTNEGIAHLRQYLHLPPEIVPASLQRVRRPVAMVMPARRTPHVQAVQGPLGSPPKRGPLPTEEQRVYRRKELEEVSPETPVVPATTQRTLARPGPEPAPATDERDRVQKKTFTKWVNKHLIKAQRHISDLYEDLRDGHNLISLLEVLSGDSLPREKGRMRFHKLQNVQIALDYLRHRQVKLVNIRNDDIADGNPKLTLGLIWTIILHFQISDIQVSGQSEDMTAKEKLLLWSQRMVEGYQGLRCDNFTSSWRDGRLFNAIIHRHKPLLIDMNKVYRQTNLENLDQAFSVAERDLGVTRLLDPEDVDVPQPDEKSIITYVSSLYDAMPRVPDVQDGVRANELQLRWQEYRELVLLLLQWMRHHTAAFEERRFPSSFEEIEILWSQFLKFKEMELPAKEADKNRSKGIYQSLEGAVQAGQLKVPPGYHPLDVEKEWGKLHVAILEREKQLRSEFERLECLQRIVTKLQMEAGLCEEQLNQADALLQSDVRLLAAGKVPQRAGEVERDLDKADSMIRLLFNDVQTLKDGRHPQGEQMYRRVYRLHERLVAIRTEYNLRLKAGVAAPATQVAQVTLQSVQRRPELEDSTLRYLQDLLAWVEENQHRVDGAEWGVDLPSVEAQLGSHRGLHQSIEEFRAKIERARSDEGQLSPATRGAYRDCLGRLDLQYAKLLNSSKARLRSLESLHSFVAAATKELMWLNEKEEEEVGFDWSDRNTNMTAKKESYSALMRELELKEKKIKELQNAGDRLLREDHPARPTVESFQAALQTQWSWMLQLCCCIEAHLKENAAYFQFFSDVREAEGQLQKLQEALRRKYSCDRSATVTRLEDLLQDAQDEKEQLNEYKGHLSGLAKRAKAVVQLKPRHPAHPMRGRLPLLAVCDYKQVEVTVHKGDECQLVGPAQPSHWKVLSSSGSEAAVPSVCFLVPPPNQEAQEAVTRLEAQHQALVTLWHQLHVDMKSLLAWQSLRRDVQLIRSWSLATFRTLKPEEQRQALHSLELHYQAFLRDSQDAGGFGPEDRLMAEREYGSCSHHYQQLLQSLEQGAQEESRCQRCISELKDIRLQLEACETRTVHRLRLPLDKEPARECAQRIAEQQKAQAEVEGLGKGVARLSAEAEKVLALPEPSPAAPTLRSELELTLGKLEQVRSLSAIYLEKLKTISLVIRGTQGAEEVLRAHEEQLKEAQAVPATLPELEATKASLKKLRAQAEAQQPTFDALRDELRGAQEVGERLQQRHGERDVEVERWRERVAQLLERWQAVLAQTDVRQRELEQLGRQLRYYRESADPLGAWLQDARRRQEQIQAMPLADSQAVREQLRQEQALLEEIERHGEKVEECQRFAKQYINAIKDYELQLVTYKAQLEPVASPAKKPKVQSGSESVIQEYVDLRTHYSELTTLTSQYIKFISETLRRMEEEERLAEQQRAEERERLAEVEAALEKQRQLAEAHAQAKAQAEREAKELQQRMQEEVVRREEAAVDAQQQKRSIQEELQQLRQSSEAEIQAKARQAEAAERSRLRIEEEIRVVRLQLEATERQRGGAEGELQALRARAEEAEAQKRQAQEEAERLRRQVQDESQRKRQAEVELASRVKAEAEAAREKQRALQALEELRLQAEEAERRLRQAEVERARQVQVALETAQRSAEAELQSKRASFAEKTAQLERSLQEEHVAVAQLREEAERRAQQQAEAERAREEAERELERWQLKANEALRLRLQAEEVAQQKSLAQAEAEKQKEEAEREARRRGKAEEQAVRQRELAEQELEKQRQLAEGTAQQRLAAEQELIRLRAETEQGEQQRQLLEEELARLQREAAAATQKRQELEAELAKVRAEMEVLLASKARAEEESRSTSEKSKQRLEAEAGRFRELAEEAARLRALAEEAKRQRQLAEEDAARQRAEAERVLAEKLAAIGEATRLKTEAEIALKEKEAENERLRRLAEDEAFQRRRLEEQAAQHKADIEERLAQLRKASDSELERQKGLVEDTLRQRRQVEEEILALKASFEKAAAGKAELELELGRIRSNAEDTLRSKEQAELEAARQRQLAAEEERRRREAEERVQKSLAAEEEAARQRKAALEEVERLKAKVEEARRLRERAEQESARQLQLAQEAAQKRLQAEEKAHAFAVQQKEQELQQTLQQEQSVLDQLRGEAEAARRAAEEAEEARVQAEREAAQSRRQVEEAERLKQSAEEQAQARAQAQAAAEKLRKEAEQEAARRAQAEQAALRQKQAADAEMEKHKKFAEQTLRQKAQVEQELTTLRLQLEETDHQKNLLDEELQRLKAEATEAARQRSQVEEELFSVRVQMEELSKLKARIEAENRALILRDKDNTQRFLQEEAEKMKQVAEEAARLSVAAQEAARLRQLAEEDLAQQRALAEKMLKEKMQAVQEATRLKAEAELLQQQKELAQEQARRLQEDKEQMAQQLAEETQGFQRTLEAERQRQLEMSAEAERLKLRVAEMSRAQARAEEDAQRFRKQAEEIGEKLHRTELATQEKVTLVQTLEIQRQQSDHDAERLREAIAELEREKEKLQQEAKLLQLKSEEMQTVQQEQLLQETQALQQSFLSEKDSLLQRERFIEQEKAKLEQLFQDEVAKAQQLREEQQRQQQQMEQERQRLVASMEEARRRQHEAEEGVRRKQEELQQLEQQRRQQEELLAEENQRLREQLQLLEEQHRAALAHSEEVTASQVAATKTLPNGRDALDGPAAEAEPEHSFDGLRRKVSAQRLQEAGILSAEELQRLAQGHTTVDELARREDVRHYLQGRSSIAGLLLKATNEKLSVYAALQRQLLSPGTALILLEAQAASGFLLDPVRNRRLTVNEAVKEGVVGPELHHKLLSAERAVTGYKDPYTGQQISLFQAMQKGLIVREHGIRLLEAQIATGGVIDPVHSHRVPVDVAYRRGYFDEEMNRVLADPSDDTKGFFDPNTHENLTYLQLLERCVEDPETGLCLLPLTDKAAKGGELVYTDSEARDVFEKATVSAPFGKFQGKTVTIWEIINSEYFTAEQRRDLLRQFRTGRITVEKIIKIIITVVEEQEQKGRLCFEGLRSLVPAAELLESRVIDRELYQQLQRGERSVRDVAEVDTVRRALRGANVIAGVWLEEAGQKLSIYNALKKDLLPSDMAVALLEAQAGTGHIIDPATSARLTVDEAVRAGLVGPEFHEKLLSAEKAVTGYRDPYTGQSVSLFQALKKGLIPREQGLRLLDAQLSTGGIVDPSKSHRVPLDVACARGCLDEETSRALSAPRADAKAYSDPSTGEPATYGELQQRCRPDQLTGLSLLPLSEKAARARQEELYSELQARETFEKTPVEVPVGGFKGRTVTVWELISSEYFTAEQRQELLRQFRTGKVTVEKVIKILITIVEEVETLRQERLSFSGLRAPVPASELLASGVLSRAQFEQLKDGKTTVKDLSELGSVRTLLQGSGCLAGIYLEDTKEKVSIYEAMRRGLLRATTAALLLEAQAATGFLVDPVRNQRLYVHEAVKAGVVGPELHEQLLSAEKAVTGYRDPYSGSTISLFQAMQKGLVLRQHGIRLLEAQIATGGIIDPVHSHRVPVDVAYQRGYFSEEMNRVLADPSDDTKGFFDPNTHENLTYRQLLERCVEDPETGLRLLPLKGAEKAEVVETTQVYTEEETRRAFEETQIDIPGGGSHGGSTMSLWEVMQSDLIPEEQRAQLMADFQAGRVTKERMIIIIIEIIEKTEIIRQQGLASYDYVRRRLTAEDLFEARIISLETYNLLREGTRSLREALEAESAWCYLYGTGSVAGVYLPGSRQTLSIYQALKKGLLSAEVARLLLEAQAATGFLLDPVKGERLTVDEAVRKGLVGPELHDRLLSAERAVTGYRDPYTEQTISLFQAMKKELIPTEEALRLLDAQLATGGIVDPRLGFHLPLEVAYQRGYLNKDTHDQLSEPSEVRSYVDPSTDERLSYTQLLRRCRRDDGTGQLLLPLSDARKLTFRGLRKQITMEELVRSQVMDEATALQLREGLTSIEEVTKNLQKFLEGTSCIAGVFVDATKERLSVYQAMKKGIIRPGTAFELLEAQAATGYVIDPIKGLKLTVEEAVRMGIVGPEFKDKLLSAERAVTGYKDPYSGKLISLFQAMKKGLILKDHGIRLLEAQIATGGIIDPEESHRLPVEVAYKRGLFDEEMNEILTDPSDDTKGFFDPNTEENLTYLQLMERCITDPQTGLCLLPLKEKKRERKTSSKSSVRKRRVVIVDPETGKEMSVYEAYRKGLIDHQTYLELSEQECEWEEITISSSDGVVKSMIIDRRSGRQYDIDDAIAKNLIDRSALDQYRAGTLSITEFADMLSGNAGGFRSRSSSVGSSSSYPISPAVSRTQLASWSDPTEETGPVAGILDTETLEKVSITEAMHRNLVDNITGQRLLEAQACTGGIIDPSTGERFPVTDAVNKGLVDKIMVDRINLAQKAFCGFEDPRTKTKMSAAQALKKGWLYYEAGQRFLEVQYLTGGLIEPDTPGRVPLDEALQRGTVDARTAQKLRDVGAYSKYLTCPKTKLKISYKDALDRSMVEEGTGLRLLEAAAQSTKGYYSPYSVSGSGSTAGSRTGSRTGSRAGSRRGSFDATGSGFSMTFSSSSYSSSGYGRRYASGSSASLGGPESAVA
Chain of UniProt Q71U36 (Q71U36 whole entry): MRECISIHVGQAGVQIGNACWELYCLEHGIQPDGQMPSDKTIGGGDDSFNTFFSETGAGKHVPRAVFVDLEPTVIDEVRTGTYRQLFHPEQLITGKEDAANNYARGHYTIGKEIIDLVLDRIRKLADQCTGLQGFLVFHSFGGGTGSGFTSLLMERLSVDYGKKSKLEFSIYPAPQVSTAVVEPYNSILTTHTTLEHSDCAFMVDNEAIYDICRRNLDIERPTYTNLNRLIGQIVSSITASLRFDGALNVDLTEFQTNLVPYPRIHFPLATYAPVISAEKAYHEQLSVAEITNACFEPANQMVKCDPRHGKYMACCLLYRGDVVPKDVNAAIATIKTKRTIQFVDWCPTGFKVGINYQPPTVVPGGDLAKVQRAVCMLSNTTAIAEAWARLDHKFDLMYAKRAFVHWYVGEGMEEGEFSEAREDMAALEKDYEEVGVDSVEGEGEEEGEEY

Target	lysine labeling ratio R10:1
ITGAV (lysine site: K514) (UniProt P06756)	0.678 (active)
KRT18 (lysine site: K111) (UniProt P05783)	14.4
EFNB2 (lysine site: K163) (UniProt P52799)	1.53 (active)
ARHGDIA (lysine site: K178) (UniProt P52565)	3.53
HNRNPU (lysine site: K609) (UniProt Q00839)	1.53 (active)
CKAP4 (lysine site: K339) (UniProt Q07065)	1.14 (active)
FN1 (lysine site: K249) (UniProt P02751)	2.7
RPL12 (lysine site: K54) (UniProt P30050)	0.658 (active)
TUBA1A (lysine site: K336) (UniProt Q71U36)	2 (active)
PAFAH1B1 (lysine site: K54) (UniProt P43034)	3.44
UniProt P08727 (lysine site: K370)	3.4
ITGB1 (lysine site: K87) (UniProt P05556)	2.04
VIM (lysine site: K188) (UniProt P08670)	11.1
GANAB (lysine site: K191) (UniProt Q14697)	4.19
SEMA3C (lysine site: K163) (UniProt Q99985)	3.6
FAT1 (lysine site: K978) (UniProt Q14517)	0.71 (active)
P4HB (lysine site: K103) (UniProt P07237)	4.27
DSG2 (lysine site: K254) (UniProt Q14126)	8.19
NEGR1 (lysine site: K231) (UniProt Q7Z3B1)	0.868 (active)
TGFBR3 (lysine site: K314) (UniProt Q03167)	1.51 (active)

Target	lysine labeling ratio R10:1
RPLP0 (lysine site: K106) (UniProt P05388)	0.868 (active)
UniProt Q15149 (lysine site: K2706)	3.69
LRP1 (lysine site: K2009) (UniProt Q07954)	3.1
CD63 (lysine site: K162) (UniProt P08962)	4.92
ENO1 (lysine site: K420) (UniProt P06733)	2.65
TPM4 (lysine site: K13) (UniProt P67936)	3.28
UniProt Q15149 (lysine site: K1520)	3.8
UniProt Q15303 (lysine site: K109)	1.9 (active)
UniProt P02768 (lysine site: K499)	7.98
UniProt Q15149 (lysine site: K1975)	5.68
UniProt Q15149 (lysine site: K1774)	8.57
IGF2R (lysine site: K527) (UniProt P11717)	2.81
GAS1 (lysine site: K137) (UniProt P54826)	3.54
RPS3 (lysine site: K75) (UniProt P23396)	2.68
UniProt P14618 (lysine site: K498)	1.49 (active)
UniProt P46781 (lysine site: K155)	2.28
UniProt Q15223 (lysine site: K190)	1.25 (active)
HSPD1 (lysine site: K469) (UniProt P10809)	4.7
DISP1 (lysine site: K380) (UniProt Q96F81)	2.05
TKT (lysine site: K352) (UniProt P29401)	6

— the supplement of paper PMC11001985
